Assay outcomes from PubChem BioAssay.
TTR transcr act: TTR transcription activators in neuroblastoma reporter cells, primary screen, cell-based, luminescence, SH-SY5Y, TTR promoter Gaussia luciferase; 100% = recombinant luciferase protein wells; activation, % at 16.7 µM; hit rate 1.3% among 92,000;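 active = activation above the mean of all tested compounds plus 3 SD, cut at about 9.5% in these data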;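 note: cells exposed to compounds for one day before reading; 0% = median of all test compound wells on the plate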
HuH7 TTR inh: TTR promoter reporter inhibitors in hepatoma cells, counter-screen for TTR transcription activator project, cell-based, luminescence, HuH7 hepatoma | shares compounds with TTR transcr act | hit rate 4% among 1,100 | inhibition, % at 16.7 µM | HuH7 TTR promoter-Gaussia luciferase reporter;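 active = average inhibition above the solvent-only control wells' mean plus 3 SD, cut at about 15% in these data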;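 note: 0% = cells with DMSO only and 100% = cells with inhibitor control FD; inhibitors lower well luminescence so higher value means more inhibition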
TTR act confirm: TTR transcription activators, retest, confirmation, cell-based, luminescence, SH-SY5Y, triplicate. 1,100 tested, under 10 active. shares compounds with TTR transcr act. activation, % at 16.7 µM. AID 1117280, 2014. SHSY5Y TTR promoter Gaussia luciferase; 100% = purified Lucia enzyme wells, no cells;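 active = mean activation above a set limit taken from the earlier primary screen, cut at about 11% in these data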;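 note: 0% = DMSO-treated cells and 100% = recombinant Lucia luciferase without cells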
* hit, by the source's call; ! = not active in a repeat. Many of the other results were omitted from the sample, so hits are more common in it than they were.

SMILES	TTR transcr act	others
COc1ccc(OCC(=O)Nc2ccc(N3CCCCC3)cc2)cc1	1
COC(=O)[C@]12CCCCC=C1N(Cc1ccc(OC)cc1)C(=O)[C@@H]2CC(=O)N1CCN(C(=O)C2CC2)CC1	1
C[C@@H]1CN([C@@H](C)CO)C(=O)c2cccc(NS(C)(=O)=O)c2O[C@H]1CN(C)Cc1ccc(Oc2ccccc2)cc1	19*	HuH7 TTR inh=5;TTR act confirm=0
O=S(=O)(Nc1cc(S(=O)(=O)N2CCOCC2)ccc1NCC1CCCO1)c1ccccc1 (stereo not given)	1
COC(=O)C[C@@H]1C[C@H]2c3cc(NC(=O)Nc4ccccc4F)ccc3O[C@H]2[C@H](CO)O1	0
CC(C)n1nnnc1C1(C)CN(S(C)(=O)=O)CC(=O)N1Cc1cccc(C(F)(F)F)c1 (stereo not given)	-1
Cc1cc(C)cc(OCC(=O)NNC(=O)c2ccoc2C)c1	1
COc1ccc(OC)c(CN2C(=O)CN(S(C)(=O)=O)CC2(C)c2nnnn2C2CCCC2)c1 (stereo not given)	0
Cc1cn(CC(=O)c2ccccc2)c2ccccc12	0
COc1ccccc1N1CCN(C(=O)C(Sc2ccccc2)c2ccccc2)CC1 (stereo not given)	-3
CCOc1ccc(OCC)c(NC(=O)C2CCCN(C(=O)c3ccc(Cl)cc3)C2)c1 (stereo not given)	11*	HuH7 TTR inh=-15;TTR act confirm=0
CCOc1ccc(NC(=O)C2Cc3ccccc3CN2S(=O)(=O)CC)cc1 (stereo not given)	20*	HuH7 TTR inh=-14;TTR act confirm=0
O=C(NOCc1cscn1)Nc1ccccc1	0
COC(=O)Cn1cnc2ccccc2c1=O	1
CCCCCCCCN1C(=O)[C@@H](CC(=O)NCC2CCCCC2)C[C@@]2(C(=O)OC)C1=C[C@H](COCc1ccccc1)O[C@@H]2C	2
C[C@@H]1CN([C@H](C)CO)C(=O)CCCn2nncc2CO[C@H]1CN(C)C(=O)c1cc(-c2ccccc2)on1	3
COC(=O)[C@@]1(C)[C@H]2C(=O)N(Cc3ccccc3)C(=O)[C@H]2[C@H]2CN(C)C(=NC3CCCCC3)N21	5
Cc1ccc(N2C(=O)[C@@H]3C(C(=O)CN4C(=O)c5ccccc5C4=O)=NN[C@@H]3C2=O)c(C)c1	1
CCOc1cc(CNCCN2CCOCC2)ccc1OCc1ccccc1Cl	27*	HuH7 TTR inh=-7;TTR act confirm=-1
COc1ccc(OC)c(/C=C2\SC(=S)N(C(C(=O)O)c3ccccc3)C2=O)c1 (stereo not given)	16*	HuH7 TTR inh=11;TTR act confirm=-1
COC(=O)C1CCN(C(=O)c2cc(S(=O)(=O)N3CCCCC3)ccc2Cl)CC1	1
CCCCn1nnnc1C1(C)CCC(=O)N1C1CC1 (stereo not given)	1
C[C@H]1CN([C@@H](C)CO)C(=O)CCCn2cc(nn2)CO[C@@H]1CN(C)S(=O)(=O)c1ccc(Cl)cc1	3
Cc1cc(NCCO)c2cc(O)ccc2n1	6
Cc1cc(C(=O)N/N=C/C=C/c2ccccc2)n[nH]1	-2
SMILES	TTR transcr act	others
COc1ccc(CCNC(=O)c2ccc(-c3ccc([N+](=O)[O-])cc3Cl)o2)cc1OC	-2
Cc1nn2c(-c3ccccc3)c(-c3ccccc3)nc2[nH]c1=O	-1
O=C(NCc1ccccc1Cl)NC(=O)c1ccccc1	0
NC(=O)CC(NC(=O)Cc1cccc2ccccc12)c1ccc(NCCCN2CCCC2=O)c([N+](=O)[O-])c1 (stereo not given)	0
COc1cc(C(=O)NCCC(=O)NCCCN2CCCCC2)cc(OC)c1OC	20*
O=C(NCCc1nc2ccccc2[nH]1)c1cccc(Br)c1	4
CC12CCC(=O)N1C(C(=O)NNC(=O)c1ccccc1)CS2 (stereo not given)	0
COC(=O)c1ccc(CN2C(=O)c3ccccc3C2=O)o1	0
Cc1ccc(C#N)c(SCCN2CCCCC2)n1	-1
C[C@H]1CN([C@@H](C)CO)C(=O)CCCn2nncc2CO[C@H]1CN(C)C(=O)c1cc(-c2ccccc2)on1	14*	HuH7 TTR inh=-7;TTR act confirm=-1
Nc1ncnc(N2CCOCC2)c1N	0
COC(=O)[C@@]12CCCCC3=C1N(CCC3)C(=O)[C@H]2CC(=O)NCC12CC3CC(CC(C3)C1)C2	0
COc1cccc(N(C)C(=O)[C@@H](C)[C@@H](O)c2ccc(Cl)cc2)c1	2
NS(=O)(=O)c1ccc(Cc2ncc(C(F)(F)F)cc2Cl)s1	1
CN(Cc1ccco1)c1ncnc2ccc(-c3ccc4c(c3)OCO4)cc12	27*!	HuH7 TTR inh=-6;TTR act confirm=0
CCOC(=O)C(NC(=O)c1cccc(Cl)c1)(OCc1ccc(F)cc1)C(F)(F)F (stereo not given)	25*	HuH7 TTR inh=-9;TTR act confirm=-1
O=C(Nc1ccc2c(c1)[C@H]1C[C@@H](CC(=O)N3CCOCC3)O[C@@H](CO)[C@H]1O2)C1CCOCC1	-2
O=C(COC(=O)c1ccc(Cl)nc1)Nc1ccc(S(=O)(=O)N2CCCC2)cc1	20*	HuH7 TTR inh=-1;TTR act confirm=-1
COc1ccc(S(=O)(=O)Nc2ccccc2)cc1OC	0
CCC[C@H]1[C@@H](OC(=O)NCc2cccnc2)CC[C@@]23CCCN2C(=O)CCC[C@@H]13	2
CC(C)(C)c1cc(C(=O)Nc2ccc(F)cc2)n(Cc2ccc(F)cc2)n1	-2
CC(=O)c1cccc(N(CC(=O)Nc2ccccc2F)S(C)(=O)=O)c1	2
CCOC(=O)N1CCN(C(=O)C[C@@H]2C[C@@]3(C(=O)OC)CC(C)(C)CC=C3N(Cc3ccc4c(c3)OCO4)C2=O)CC1	1
COc1ccc(C2Nc3ccccc3C(=O)N2Cc2ccccc2)cc1COc1ccc(NC(C)=O)cc1 (stereo not given)	-3
COc1ccc(N2C[C@H](Cc3ccccc3)[C@@H](CC(=O)Nc3ccccc3)C2=O)cc1	-1
SMILES	TTR transcr act	others
CCCCN1C(=O)C(O)(CC(=O)c2ccccn2)c2ccccc21 (stereo not given)	1
CCCn1c(C(O)c2ccc(OC)cc2)nc2ccccc21 (stereo not given)	9.8*	HuH7 TTR inh=-17;TTR act confirm=0
CC(=O)c1ccc(N(C(=O)c2csnn2)C(C(=O)NC2CCCC2)c2ccccc2)cc1 (stereo not given)	0
COc1ccc(/C=C/C(=O)N/C(=C\c2ccco2)C(=O)NCCc2nc3ccccc3[nH]2)cc1	12*	HuH7 TTR inh=4;TTR act confirm=-1
CC1=C(C(=O)N2CCCC(N3CCN(c4cccc(C(F)(F)F)c4)CC3)C2)OCCO1 (stereo not given)	11*	HuH7 TTR inh=-6;TTR act confirm=0
O=C(Cc1ccc(Nc2nc3ccc(Br)cc3[nH]2)cc1)NCCc1cccs1	-5
CC(C)(C)S(=O)(=O)N1C[C@@H]2CC(=O)C=C2[C@H]1CCO	1
O=C(OCC(=O)c1ccc(Cl)s1)c1ccc(CO)cc1	1
CN(C(=O)C1Cc2c(-c3ccc(Cl)cc3)ccnc2O1)c1ccccc1 (stereo not given)	-2
Cc1[nH]c(=O)[nH]c(=O)c1/C=N/NC(=O)[C@H](CC(C)C)NC(=O)OC(C)(C)C	-1
CCOc1ccccc1C(=O)N(Cc1sccc1C)C1CCS(=O)(=O)C1 (stereo not given)	-1
COc1cccc(N(C)C(=O)[C@@H](C2CC2)[C@@H](O)c2ccc(C(C)=O)cc2)c1	5
CC(C)(Oc1ccc(Cl)cc1)C(=O)OCC(=O)NCCc1ccccc1	0
